Measurements reported in PubChem BioAssay (EPA / NIEHS).
Active and inactive are the calls of the source. The calls were made as follows: active = hit-call score of the fitted dose curve at least 0.9, where 1 is the maximum; inactive = score below 0.9.

Tests used:
[1] = read-out: Tissue plasminogen activator (tPA), PLAT (gene 5327); assay: BSK_BE3C_tPA: BioMAP Diversity Plus: BE3C Assay for Tissue plasminogen activator (tPA) Biomarker Activity (AID 2283041); details: primary human bronchial epithelial cells; actives raise or lower the signal
Outline: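 Gain- or loss-of-signal in tPA, measured by ELISA, derived by bidirectional fitting against DMSO. Cells: human primary bronchial epithelial; read at 24 h after chemical dosing.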

[2] = read-out: Interleukin-8 (IL8), CXCL8 (gene 3576); assay: BSK_CASM3C_IL8: BioMAP Diversity Plus: CASM3C Assay for Interleukin-8 (IL8) Biomarker Activity (AID 2283042); details: primary human coronary artery smooth muscle cells; actives raise or lower the signal;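 also: IL-8 protein level quantified by ELISA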
[3] = read-out: Human Leukocyte Antigen - DR isotype (HLADR), HLA-DRA (gene 3122); assay: BSK_CASM3C_HLADR: BioMAP Diversity Plus: CASM3C Assay for Human Leukocyte Antigen - DR isotype (HLADR) Biomarker Activity (AID 2283043); details: primary human coronary artery smooth muscle cells; actives raise or lower the signal;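 also: cell-surface HLA-DR protein level quantified by ELISA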
[4] = read-out: Macrophage colony-stimulating factor (MCSF), CSF1 (gene 1435); assay: BSK_CASM3C_MCSF: BioMAP Diversity Plus: CASM3C Assay for Macrophage colony-stimulating factor (MCSF) Biomarker Activity (AID 2283044); details: primary human coronary artery smooth muscle cells; actives raise or lower the signal;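 also: M-CSF protein amount quantified by ELISA after 24 h exposure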
[5] = read-out: Low-density lipoprotein receptor (LDLR), LDLR (gene 3949); assay: BSK_CASM3C_LDLR: BioMAP Diversity Plus: CASM3C Assay for Low-density lipoprotein receptor (LDLR) Biomarker Activity (AID 2283045); details: primary human coronary artery smooth muscle cells; actives raise or lower the signal;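 also: LDLR protein level on the cell surface quantified by ELISA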
[6] = read-out: Monocyte Chemoattractant Protein-1 (MCP1), CCL2 (gene 6347); assay: BSK_CASM3C_MCP1: BioMAP Diversity Plus: CASM3C Assay for Monocyte Chemoattractant Protein-1 (MCP1) Biomarker Activity (AID 2283046); details: primary human coronary artery smooth muscle cells; actives raise or lower the signal;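 also: MCP-1 level quantified by ELISA 24 h after dosing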
[7] = BSK_CASM3C_Proliferation: Cell Proliferation Assessment in the BioMAP Diversity Plus: CASM3C Assay (AID 2283047); details: primary human coronary artery smooth muscle cells;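 also: sulforhodamine B total protein stain as relative cell number at 560 nm; sub-confluent cells exposed 48 h before staining; fitted both ways against DMSO so gain or loss of cell number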
[8] = read-out: Monokine induced gamma interferon (MIG), CXCL9 (gene 4283); assay: BSK_CASM3C_MIG: BioMAP Diversity Plus: CASM3C Assay for Monokine induced gamma interferon (MIG) Biomarker Activity (AID 2283048); details: primary human coronary artery smooth muscle cells; actives raise or lower the signal;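 also: MIG protein level measured by ELISA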
[9] = read-out: serum amyloid A (SAA), SAA1 (gene 6288); assay: BSK_CASM3C_SAA: BioMAP Diversity Plus: CASM3C Assay for serum amyloid A (SAA) Biomarker Activity (AID 2283049); details: primary human coronary artery smooth muscle cells; actives raise or lower the signal;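 also: SAA protein level quantified by ELISA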
[10] = BSK_CASM3C_SRB: Viability Assessment in the BioMAP Diversity Plus: CASM3C Assay (AID 2283050); details: primary human coronary artery smooth muscle cells;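 also: total protein by SRB staining as cytotoxicity measure in parallel cultures; cells exposed to compound for 24 h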
[11] = read-out: Thrombomodulin, THBD (gene 7056); assay: BSK_CASM3C_Thrombomodulin: BioMAP Diversity Plus: CASM3C Assay for Thrombomodulin Biomarker Activity (AID 2283051); details: primary human coronary artery smooth muscle cells; actives raise or lower the signal;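 also: thrombomodulin protein level measured by ELISA 24 h after dosing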
[12] = read-out: Tissue Factor, F3 (gene 2152); assay: BSK_CASM3C_TissueFactor: BioMAP Diversity Plus: CASM3C Assay for Tissue Factor Biomarker Activity (AID 2283052); details: primary human coronary artery smooth muscle cells; actives raise or lower the signal;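 also: cell surface tissue factor protein level read by ELISA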
[13] = read-out: Interferon-gamma inducible Protein 10 (IP10), CXCL10 (gene 3627); assay: BSK_hDFCGF_IP10: BioMAP Diversity Plus: hDFCGF Assay for Interferon-gamma inducible Protein 10 (IP10) Biomarker Activity (AID 2283053); details: primary human foreskin fibroblasts; actives raise or lower the signal
Outline: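 Cells: human dermal foreskin fibroblasts. Exposure: 24 h post-dosing. Detection: IP-10 ELISA, with values expressed against DMSO controls and fitted in both directions.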

[14] = read-out: Urokinase-type plasminogen activator receptor (uPAR), PLAUR (gene 5329); assay: BSK_CASM3C_uPAR: BioMAP Diversity Plus: CASM3C Assay for Urokinase-type plasminogen activator receptor (uPAR) Biomarker Activity (AID 2283054); details: primary human coronary artery smooth muscle cells; actives raise or lower the signal;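 also: cell-surface uPAR protein level quantified by ELISA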
[15] = read-out: Vascular cell adhesion molecule 1 (VCAM1), VCAM1 (gene 7412); assay: BSK_CASM3C_VCAM1: BioMAP Diversity Plus: CASM3C Assay for Vascular cell adhesion molecule 1 (VCAM1) Biomarker Activity (AID 2283055); details: primary human coronary artery smooth muscle cells; actives raise or lower the signal;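 also: VCAM-1 protein level quantified by ELISA on the cells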
[16] = read-out: Epidermal growth factor receptor (EGFR), EGFR (gene 1956); assay: BSK_hDFCGF_EGFR: BioMAP Diversity Plus: hDFCGF Assay for Epidermal growth factor receptor (EGFR) Biomarker Activity (AID 2283057); details: primary human foreskin fibroblasts; actives raise or lower the signal
Outline: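 Dosing human primary skin fibroblasts, then measuring surface EGFR by ELISA at 24 h, gives the endpoint; gains and losses relative to DMSO were fitted in both directions.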

[17] = read-out: Interleukin-8 (IL8), CXCL8 (gene 3576); assay: BSK_hDFCGF_IL8: BioMAP Diversity Plus: hDFCGF Assay for Interleukin-8 (IL8) Biomarker Activity (AID 2283058); details: primary human foreskin fibroblasts; actives raise or lower the signal
Outline: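 Fibroblast monolayers (human foreskin, hDFCGF) received test chemical for 24 h before ELISA detection of IL-8; either increases or decreases relative to DMSO count as activity.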

[18] = BSK_hDFCGF_Proliferation: Cell Proliferation Assessment in the BioMAP Diversity Plus: hDFCGF Assay (AID 2283059); details: primary human foreskin fibroblasts;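 also: curves fitted for both rise and fall of signal versus DMSO baseline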
Outline: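 Primary human foreskin fibroblasts, sub-confluent; […]; 10% TCA fix, 0.1% SRB stain, A560 total protein. Gain/loss fitted bidirectionally vs DMSO control.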

[19] = read-out: Macrophage colony-stimulating factor (MCSF), CSF1 (gene 1435); assay: BSK_hDFCGF_MCSF: BioMAP Diversity Plus: hDFCGF Assay for Macrophage colony-stimulating factor (MCSF) Biomarker Activity (AID 2283060); details: primary human foreskin fibroblasts; actives raise or lower the signal
Outline: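 fibroblasts (human foreskin, primary), 24 h post-dose; M-CSF by ELISA; bidirectional fit, DMSO = baseline.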

Measured: AC50

CC(C)(C)OOC(=O)c1ccccc1
active: [7] 8.08 µM | [13] 33.2 µM | [17] 34.3 µM | [18] 20 µM | [19] 34.1 µM
inactive: all other assays above

C[C@]12C=CC3=C4CCC(=O)C=C4CC[C@H]3[C@@H]1CC[C@@H]2O
active: [1] 3.97 µM
inactive: all other assays above

Cc1ccc(N)cc1
inactive: all assays above

CS(=O)(=O)NC(=O)c1cc(Oc2ccc(C(F)(F)F)cc2Cl)ccc1[N+](=O)[O-]
active: [3] 20 µM
not listed: [12] | [18]
inactive: all other assays above

CN(C)c1ccccc1
not listed: [18]
inactive: all other assays above

O=C1CCCO1
not listed: [18]
inactive: all other assays above

CCCCCCCCn1sccc1=O
inactive: [16]
active: [1] 6.84 µM | [2] 14.3 µM | [3] 4.85 µM | [4] 10.8 µM | [5] 12.8 µM | [6] 15 µM | [7] 1.28 µM | [8] 9.51 µM | [9] 17.2 µM | [10] 14.7 µM | [11] 35.8 µM | [12] 14.2 µM | [13] 0.626 µM | [14] 11.5 µM | [15] 9.3 µM | [17] 1.62 µM | [19] 1.07 µM

C=CCc1ccc2c(c1)OCO2
not listed: [18]
inactive: all other assays above

CCN(CC)CCO
inactive: all assays above

Cc1ccc(N)c(N)c1
active: [11] 13.7 µM | [13] 3.97 µM | [15] 8.46 µM | [18] 14.7 µM
inactive: all other assays above

CCCCCCCCCCCCCN1CC(C)OC(C)C1 (centres undefined)
not listed: [18]
inactive: all other assays above

CCN(CC)N=O
not listed: [18]
inactive: all other assays above

Clc1ccc(Cl)c(Cl)c1
not listed: [18]
inactive: all other assays above

c1ccc(NNc2ccccc2)cc1
active: [11] 15.9 µM
not listed: [18]
inactive: all other assays above

Oc1ccccc1Cl
not listed: [18]
inactive: all other assays above
